# RORg inh = ROR gamma (mouse) transcription inhibition | P51450 | Drosophila S2 Gal4-RORgamma UAS-luciferase reporter, 20 h | Potency, µM (top dose mostly 53.6 µM), inactives show at the highest dose activity change, negative = inhibition, most hits filed as inhibitors | 310,000 tested, 5.4% active | AID 2551; note: nearly all actives have a fitted effect of over 60% in size
# Target sequence (P51450 whole entry, looked up, the tested form may be a part): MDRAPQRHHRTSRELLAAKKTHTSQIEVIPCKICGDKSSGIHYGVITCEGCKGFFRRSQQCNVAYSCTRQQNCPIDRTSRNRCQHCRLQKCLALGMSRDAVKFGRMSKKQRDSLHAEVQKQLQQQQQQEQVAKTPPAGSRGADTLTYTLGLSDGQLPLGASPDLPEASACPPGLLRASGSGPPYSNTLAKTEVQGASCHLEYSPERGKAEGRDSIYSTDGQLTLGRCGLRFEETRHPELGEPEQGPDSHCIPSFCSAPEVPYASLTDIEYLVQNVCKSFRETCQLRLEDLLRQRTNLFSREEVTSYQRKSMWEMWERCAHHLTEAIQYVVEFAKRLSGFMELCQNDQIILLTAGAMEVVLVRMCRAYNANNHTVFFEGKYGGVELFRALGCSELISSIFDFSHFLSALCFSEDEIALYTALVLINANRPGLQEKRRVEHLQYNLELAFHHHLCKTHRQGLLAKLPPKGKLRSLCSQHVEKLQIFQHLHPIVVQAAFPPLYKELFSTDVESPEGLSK
#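 Stably transfected Drosophila Schneider cells are the test system, with ROR gamma fused to Gal4 and luciferase under UAS control; luminescence is read after 20 hr of 700 uM copper sulfate induction at ambient temperature.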
# Tau ThT inhib = tau fibrillization inhibition (ThT binding) | recombinant tau K18 P301L, heparin-induced fibrillization, ThT fluorescence | Potency, µM (titrated, usually from 57.4 µM), for inactives: top-dose activity, negative = inhibition, most hits filed as inhibitors | 270,000 tested, 2.1% active; note: nearly all actives have a fitted effect of over 55% in size
#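 Recombinant human tau K18 fragment […] carrying P301L, 15 uM unlabeled plus 0.24 uM Alexa 594-labeled, was fibrillized with 20 uM heparin in 100 mM sodium acetate pH 7 for 6 hr at 37 C; 30 uM ThT fluorescence read after 1 hr.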
# VP16 counter = inhibits Gal4-VP16 luciferase reporter, ROR gamma counter-screen; Drosophila S2 Gal4-VP16 UAS-luciferase, luminescence, 20 h; Potency, µM (series often up to 53.6 µM), for inactives: at the highest dose activity, negative = inhibition, usual class: inhibitors; 310,000 tested, 3.5% active;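 note: Gal4-VP16 expression switched on by copper sulfate through the metallothionein promoter; nearly all actives have a fitted effect of over 50% in size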
# Tau FP inhib = blocks human tau fibril formation measured by polarization; K18 P301L tau heparin fibrillization, Alexa594 FP, 6 h; P10636; Potency, µM (series often up to 57.7 µM), for the others: at the highest dose activity, negative = inhibition, most hits filed as inhibitors; AID 1468; 280,000 tested, 0.39% active; note: nearly all actives have a fitted effect of over 55% in size
#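 Recombinant K18 P301L […], labeled with Alexa 594 at 0.24 uM over 15 uM unlabeled; heparin inducer 20 uM final; 37 C, 6 hr; FP endpoint.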
# Tau fluor counter = counter-screen for tau fibril formation inhibitors; Potency, µM (series often up to 57.7 µM), for inactives: at the top dose activity change, negative = decrease; AID 1463; 280,000 tested, 0.93% active; tau K18 P301L Alexa594 fluorescence, heparin fibrillization; note: nearly all actives have a fitted effect of over 55% in size
#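 Human tau K18 P301L (15 uM unlabeled, 0.24 uM Alexa 594-labeled) in 100 mM sodium acetate pH 7 with 20 uM heparin, 6 hr at 37 C. ThT 30 uM added, 1 hr ambient; Alexa 594 FP and total fluorescence read at 555/632 nm.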
# An asterisk follows results filed as active; u = inconclusive; x = no result given; [ ] = another dose, or the depositor's remark. Shown are actives, neighbours in structure and some others; about 7.3% of the full set was active somewhere. Calls come from the whole dose curve; as a rule, active = well fitted curve in the direction sought with a large enough effect; inconclusive = small, poorly fitted or top-dose-only effect, or another doubt; inactive = no such curve, though single readings can be large; an effect the other way counts as inactive or inconclusive. % is set by controls: 0 for no effect and ±100 for the full control effect; potency is the fitted concentration of half-maximal effect.
SMILES,RORg inh,Tau ThT inhib,VP16 counter,Tau FP inhib,Tau fluor counter
CCn1nc(NC(=O)c2ccccn2)c2cc3cccc(C)c3nc21,3.16µM*,-17.8%,3.98µM*,-14.1%,-25.5%
COc1cccc2oc(-c3ccccc3)cc(=O)c12,11.2µM*,u,u,-4.3%,-3.0%
CC(=O)Nc1nonc1NC(=O)COc1ccccc1,9.5%,4.5%,7.6%,4.6%,6.8%
COc1ccc2nc(SC)c(C#N)cc2c1,-3.1%,2.1%,11.3%,0.8%,-2.0%
CC(C)(C)c1ccc(/C=N/NC(=O)c2ccccn2)cc1,10µM*,-14.5%,-23.8%,2.4%,-10.5%
O=C(O)C1NCCc2ccccc21 (centres undefined),-25.0%,-6.5%,3.1%,2.4%,0.9%
CC(C)(C)NC(=S)NC(C)(C)C,11.2µM*,-1.6%,u,4.6%,-0.9%
CCOC(=O)C1(CCOc2ccccc2)CCN(Cc2ccc(OC)c(COC)c2)CC1,u,x,-9.9%,x,x
Cc1ccc(F)c(C2C3C=CCCC3(C)C(=O)N2Cc2ccccc2)c1 (centres undefined),u,x,31.6µM*,x,x
COC(=O)c1c(NC(=O)C2SC(=NC3CCCCC3)C(C(N)=O)=C2N)sc2c1CCCC2 (centres undefined),3.7%,u,-9.8%,u,15.8µM*[quencher]
CCNc1nc2ccccc2[nH]1,-4.8%,-3.2%,-10.3%,-1.3%,-4.4%
CCCC(=O)Nc1nc(C)c(-c2csc(Nc3ccc(Cl)cc3)n2)s1,u,12.6µM*,u,6.9%,14.1µM*[quencher]
Cc1cccc(C)c1NC(=O)CN(C)S(=O)(=O)c1ccc2[nH]c3c(c2c1)CCCC3,x,1.9%,x,16.9%,u
CO[C@H]1COC(=O)C/C=C\[C@@H](C)COC(=O)[C@@H](OCc2ccccc2)/C=C\[C@@H]1C,-16.2%[10 µM],-6.3%[11.5 µM],-7.3%[10 µM],-1.0%[11.6 µM],-5.8%[11.6 µM]
CSc1ccc(/C=N/NC(=O)c2ccc(C)c(C)c2)cc1,u,13.1%,u,7.0%,13.2%
Cc1cnc(C(=O)Nc2nnc(SCc3c(Cl)cccc3Cl)s2)cn1,2µM*,u,5.01µM*,2.5%,-20.2%
COC(=O)C1(C)C=CC2(CCCCC2)N1C(=O)c1ccccc1 (centres undefined),10µM*,-3.7%,-4.5%,-1.9%,-4.8%
O=C(/C=C/c1ccc([N+](=O)[O-])s1)N1CCN(c2ccccc2)CC1,-16.6%,x,-1.0%,x,x
O=C(NCc1ccccn1)c1c(O)c2cccc3c2n(c1=O)CC3,2.82µM*,6.9%,u,-2.8%,0.4%
O=C(NC1CCCCCC1)C(=S)NCCc1ccccc1,41.2%,-8.7%,3.8%,-4.5%,-2.5%
Cc1ccc(NC(=O)C2=C(O)CCn3c2nc2ccccc23)cc1,4.47µM*,-3.3%,5.62µM*,0.0%,-0.4%
O=c1c(O)c(-c2cccs2)oc2ccc(Cl)cc12,11.2µM*,u,u,-5.9%,u
Nc1c(Cl)ncnc1N/N=C/c1cccc(O)c1,-29.1%,u,1.2%,9.0%,u
C/C(=N/O)c1ccccn1,-28.2%,-7.8%,0.5%,-5.7%,8.3%
COc1ccc(NC(=O)/C(C#N)=C/c2ccc(-c3ccc(Cl)c(C(=O)O)c3)o2)cc1,11.2µM*,x,u,x,x
SMILES,RORg inh,Tau ThT inhib,VP16 counter,Tau FP inhib,Tau fluor counter
CCC(C)C1NC(=S)N(Cc2ccccc2)C1=O (centres undefined),10µM*,-0.5%,u,u,-4.2%
Cc1cc2nc3ccc(=[N+](C)C)cc-3sc2cc1N,u,1.12µM*,35.5µM*,8.91µM*,u
Cc1ccc(-c2n[nH]c(=S)n2/N=C/C=C/c2ccccc2[N+](=O)[O-])cc1,4.47µM*,u,-24.3%,5.1%,u
Cn1nnc(NC(=S)NC(=O)Cc2ccccc2)n1,1.41µM*,-11.7%,11.2µM*,2.5%,-3.2%
COc1ccc(NC(=S)NC2CCCCC2)cn1,12.6µM*,-2.3%,u,0.3%,-2.8%
O=C(NCc1cccc(C(F)(F)F)c1)c1ccc2c(c1)OCCO2,20.3%,x,-3.1%,x,x
O=C(NC1CCCC1)c1ccc2c(=O)n(Cc3ccccc3)c(SCc3ccc([N+](=O)[O-])cc3)nc2c1,x,-5.9%,x,2.4%,-15.9%
O=C(N/N=C/c1ccc[nH]1)c1cccnc1,u,-3.9%,-9.9%,-4.7%,-7.8%
C/C(=N\Nc1ccc([N+](=O)[O-])cc1)c1ccc(N)cc1,25.5%,6.1%,2.6%,-3.7%,1.4%

# Screening results (PubChem)
